Assay results taken from PubChem BioAssay (EPA / NIEHS).
Calls of active or inactive are those of the source. Rule for the calls: active = hit-call score of the fitted dose curve at least 0.9, where 1 is the maximum; inactive = score below 0.9.

Assay: ATG_Oct_MLP_CIS: Attagene CIS-FACTORIAL HepG2 Assay for human Octamer-Binding Transcription Factor (Oct) (AID 2282993)
Conditions: HepG2 Attagene cis-factorial Oct reporter, mRNA; actives raise or lower the signal
Procedure: ATG_CIS is a cell-based, multiplexed-readout assay that uses HepG2, a human liver cell line, with measurements taken at 24 hours after chemical dosing in a 24-well plate.ATG_Oct_MLP_CIS is one of 52 assay component(s) measured or calculated from the ATG_CIS assay. It is designed to make measurements of mRNA induction, a form of inducible reporter, as detected with fluorescence intensity signals by Reverse transcription polymerase chain reaction (RT-PCR) and Capillary electrophoresis technology.Data from the assay component ATG_Oct_MLP_CIS was analyzed into 1 assay endpoint. This assay endpoint, ATG_Oct_MLP_CIS, was analyzed with bidirectional fitting relative to DMSO as the negative control and baseline of activity. Using a type of inducible reporter, measures of mRNA for gain or loss-of-signal activity can be used to understand the reporter gene at the transcription factor-level as they relate to the gene POU2F1. Furthermore, this assay endpoint can be referred to as a primary readout, because this assay has produced multiple assay endpoints where this one serves a reporter gene function. To generalize the intended target to other relatable targets, this assay endpoint is annotated to the dna binding intended target family, where the subfamily is POU domain protein.
Human liver HepG2 cells are transiently transfected with multiple reporter transcription units (MRTUs) in 6-well plates using FuGene 6 reagent (Roche; 3 ml FuGene/1 mg DNA). The MRTU constructs are regulated by a cis-regulating element (promoter). […] A major difference between the CIS and TRANS system is that in CIS activities of endogenous TFs are measured, whereas the TRANS assay evaluates changes in activities of exogenous, chimeric NR-Gal4 proteins. […] At the end of 24 hour incubation, total RNA was isolated using TriZol reagent (Invitrogen). The isolated RNA is then reverse-transcribed using oligo(dT) primer and Mo-MLV reverse transcriptase (Invitrogen) with DNAse I (Ambion) treatment for 30 min. The one-tenth of the produced cDNA was amplified by PCR using Taq DNA polymerase (Invitrogen) and two reporter sequence-specific primers. The PCR products were fluorescently labeled by primer extension with 6-arboxyfluorescein (6-FAM) 5'-labeled reporter sequence-specific primer (2 min at 95 C, 20 s at 68 C and 10 min at 72 C) and these products were digested with 5U of HpaI (New England Biolabs) for 2h at 37 C. The fragments were purified using Qiaquick PCR columns (Qiagen), analyzed on an ABI 3130xL genetic analyzer (Applied Biosystems) with peak positions identified by using a set of X-rhodamine (ROX)-labeled MapMarker1000 molecular weight standards (BioVentures). The raw capillary electrophoresis data was processed using Attagraph software (Attagene).

outcome, inactive:
C1=CC2C3C=CC(C3)C2C1 (stereo not given)
CCC1(c2ccccc2)C(=O)NCNC1=O
FC(F)(F)COCC(F)(F)F
CCCCCCCCCCCC(=O)OC[C@@H](O)[C@H]1OC[C@H](O)[C@H]1O
CCCC[P+](CCCC)(CCCC)CCCC
CCCCC(CC)COC(=O)c1ccc(O)cc1 (stereo not given)
CCOc1ccc(N=Nc2ccc(C=Cc3ccc(N=Nc4ccc(OCC)cc4)cc3S(=O)(=O)O)c(S(=O)(=O)O)c2)cc1
CC(Oc1cc(Cl)ccc1Cl)C(=O)O (stereo not given)
COc1cc([C@@H]2c3cc4c(cc3[C@@H](O[C@@H]3O[C@@H]5CO[C@@H](C)O[C@H]5[C@H](O)[C@H]3O)[C@H]3COC(=O)[C@H]23)OCO4)cc(OC)c1O
COC(=O)C=C(C)CCC=C(C)C
CC/C=C\CCOC(=O)CC
CC1CCC(C(C)C)C(O)C1 (stereo not given)
CC(=O)NCCO
COC(=O)c1ccc([N+](=O)[O-])cc1
C=CC(=C)CCCC(C)(C)OC(C)=O
COCCOCCOCCO
CCCC1O[C@@H]2C[C@H]3[C@@H]4CCC5=CC(=O)C=C[C@]5(C)[C@H]4[C@@H](O)C[C@]3(C)[C@]2(C(=O)CO)O1 (stereo not given in full)
CS(=O)(=O)OCCCCOS(C)(=O)=O
CC(C)(N=C=O)c1cccc(C(C)(C)N=C=O)c1
Cc1ccc(N)c(S(=O)(=O)O)c1
C=CCOC(=O)CCCCCC
CC(=O)OCCCc1ccccc1
CCCCCCC(O)CCCCCCCCCCC(=O)O (stereo not given)
CCCCCCC(C)Nc1ccc(Nc2ccccc2)cc1 (stereo not given)
CCN(CCC#N)c1ccc(N=Nc2ccc([N+](=O)[O-])cc2)cc1
OCCOCCN1CCN(C2=Nc3ccccc3Sc3ccccc32)CC1
COC(CC(C)CCCC(C)(C)O)OC (stereo not given)
O=C(c1ccccc1)C(O)c1ccccc1 (stereo not given)
CC1(C)COCN1
Cc1c(Cl)cccc1[N+](=O)[O-]
COCCOC(=O)c1ccccc1C(=O)OCCOC
Nc1c(S(=O)(=O)O)cc(Br)c2c1C(=O)c1ccccc1C2=O
CC(C)NCC(O)COc1ccc(CC(N)=O)cc1 (stereo not given)
CCCC(O)C(O)CO (stereo not given)
C[C@H]1C[C@@H](O)CC(C)(C)C1
C[N+](C)(C)CCCCCC[N+](C)(C)C
CCCC(=O)c1ccccc1
COc1ccc(OC)c(N=Nc2c(O)ccc3ccccc23)c1
CC(C)C[C@H](NC(=O)OCC1c2ccccc2-c2ccccc21)C(=O)O
C=C1CC[C@H](O)C/C1=C/C=C1\CCC[C@]2(C)[C@@H]([C@H](C)/C=C/[C@H](C)C(C)C)CC[C@@H]12
